The whole screen tested about 5,500 compounds, of which about 2,000 (36%) were called active. About 18% were inconclusive and are not listed. Cut-off read from the data, not from the text of the source: active = normalized growth mostly below about 0.91 (no sharp cut-off); inconclusive = no clear call, values can overlap the other calls; inactive = mostly above about 0.92. The list shows a part of the results.
Experiment: chemical genetic growth profiling, strain panel (AID 1159580);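 note: tested at 20 µM; growth read once vehicle control cultures reached saturation at 30 °C; 1 = growth at the plate median or of vehicle wells; lower values mean less growth of the strain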
Conditions: S. cerevisiae deletion strains, growth OD

Measured: normalized growth

COC(=O)[C@@H]1OC(=O)C2OC23[C@@]1(C)CCC1[C@@]2(C)CCC(=O)C(C)(C)C2C[C@@H](OC(C)=O)[C@]13C (stereo not given in full)
inactive: locus YAL021C, strain ccr4, hits give low values 1.01 | locus YAL026C, strain drs2, hits give low values 1.01 | locus YAL030W, strain snc1, hits give low values 1.01 | locus YBL061C, strain skt5, hits give low values 1.01 | locus YBR009C, strain hhf1, hits give low values 1.01 | locus YBR021W, strain FUR4, hits give low values 1.03 | locus YBR023C, strain chs3, hits give low values 1.01 | locus YBR171W, strain sec66, hits give low values 1.02 | locus YBR229C, strain ROT2, hits give low values 1.01 | locus YBR231C, strain swc5, hits give low values 1.01 | locus YBR279W, strain paf1, hits give low values 1.02 | locus YCL011C, strain gbp2, hits give low values 1.01 | locus YCL016C, strain dcc1, hits give low values 1.02 | locus YCL029C, strain bik1, hits give low values 1.04 | locus YCL061C, strain MRC1, hits give low values 1.01 | locus YCL069W, strain vba3, hits give low values 1.01 | locus YCR088W, strain abp1, hits give low values 1.02 | locus YDL005C, strain med2, hits give low values 1.02 | locus YDL035C, strain GPR1, hits give low values 1.05 | locus YDL040C, strain nat1, hits give low values 1.02 | locus YDL074C, strain BRE1, hits give low values 1.14 | locus YDL101C, strain DUN1, hits give low values 1.04 | locus YDL185W, strain tfp1, hits give low values 1.01 | locus YDL192W, strain arf1, hits give low values 1.02 | locus YDR001C, strain nth1, hits give low values 1.01 | locus YDR069C, strain doa4, hits give low values 1.02 | locus YDR101C, strain arx1, hits give low values 1.01 | locus YDR137W, strain rgp1, hits give low values 1.01 | locus YDR159W, strain sac3, hits give low values 1.01 | locus YDR162C, strain NBP2, hits give low values 1.04 | locus YDR195W, strain ref2 0.999 | locus YDR297W, strain sur2, hits give low values 1.01 | locus YDR318W, strain mcm21, hits give low values 1.02 | locus YDR334W, strain swr1, hits give low values 1.02 | locus YDR335W, strain msn5, hits give low values 1.02 | locus YDR388W, hits give low values 1.01 | locus YDR392W, strain spt3, hits give low values 1.01 | locus YDR502C, strain sam2, hits give low values 1.01 | locus YEL003W, strain gim4, hits give low values 1.02 | locus YEL037C, strain rad23, hits give low values 1.02 | locus YEL061C, strain CIN8 (second series), hits give low values 1.03 | locus YER015W, strain faa2, hits give low values 1.02 | locus YER016W, strain bim1, hits give low values 1.02 | locus YER110C, hits give low values 0.992 | locus YER111C, strain swi4, hits give low values 1.01 | locus YER155C, strain BEM2 (second series), hits give low values 1.03 | locus YER155C, strain BEM2, hits give low values 1 | locus YER167W, strain BCK2, hits give low values 1.01 | locus YFR010W, strain ubp6, hits give low values 1.01 | locus YGL078C, strain dbp3, hits give low values 1 | locus YGL086W, strain mad1, hits give low values 1.02 | locus YGL167C, strain pmr1, hits give low values 1.02 | locus YGL173C, strain kem1, hits give low values 1.01 | locus YGL227W, strain vid30, hits give low values 1.02 | locus YGL240W, strain doc1, hits give low values 1.02 | locus YGL248W, strain PDE1, hits give low values 1.05 | locus YGL253W, strain hxk2, hits give low values 1.01 | locus YGR078C, strain PAC10, hits give low values 1.05 | locus YGR135W, strain pre9, hits give low values 1.05 | locus YGR252W, strain gcn5, hits give low values 1.08 | locus YHR013C, strain ard1, hits give low values 1.02 | locus YHR027C, strain rpn1, hits give low values 1.02 | locus YHR079C, strain IRE1 (second series), hits give low values 0.995 | locus YHR094C, strain hxt1, hits give low values 0.992 | locus YHR129C, strain ARP1, hits give low values 1.03 | locus YHR142W, strain chs7, hits give low values 1.03 | locus YHR200W, strain rpn10, hits give low values 1.02 | locus YIL066C, strain RNR3, hits give low values 1.02 | locus YIL073C, strain SPO22, hits give low values 1.1 | locus YIL125W, strain kgd1, hits give low values 1.01 | locus YIR030C, strain dcg1, hits give low values 0.991 | locus YJL092W, strain hpr5, hits give low values 1.01 | locus YJL095W, strain BCK1 (second series), hits give low values 1.01 | locus YJL095W, strain BCK1, hits give low values 1.1 | locus YJL115W, strain asf1, hits give low values 1 | locus YJL129C, strain trk1, hits give low values 1.03 | locus YJL134W, strain LCB3, hits give low values 1.01 | locus YJL154C, strain vps35, hits give low values 1.03 | locus YJL164C, strain tpk1, hits give low values 1.03 | locus YJL166W, strain qcr8, hits give low values 1.01 | locus YJL168C, strain set2, hits give low values 1.01 | locus YJL187C, strain SWE1 (second series), hits give low values 1.03 | locus YJL187C, strain SWE1, hits give low values 1.02 | locus YJR043C, strain POL32, hits give low values 1.09 | locus YKL009W, strain mrt4, hits give low values 1 | locus YKL068W, hits give low values 1.01 | locus YKL085W, strain MDH1 (second series), hits give low values 0.994 | locus YKL085W, strain MDH1, hits give low values 0.994 | locus YKL160W, strain elf1, hits give low values 1.02 | locus YKL190W, strain CNB1, hits give low values 1.02 | locus YKR001C, strain vps1, hits give low values 1.06 | locus YKR026C, strain gcn3, hits give low values 1.02 | locus YKR091W, strain srl3, hits give low values 1.02 | locus YLL001W, strain dnm1, hits give low values 1.01 | locus YLL026W, hits give low values 1.02 | locus YLL041C, strain sdh2, hits give low values 1.01 | locus YLR027C, strain aat2, hits give low values 1.03 | locus YLR039C, strain RIC1, hits give low values 1.13 | locus YLR058C, strain SHM2, hits give low values 1.04 | locus YLR102C, strain apc9, hits give low values 0.99 | locus YLR221C, strain rsa3, hits give low values 1.01 | locus YLR258W, strain gsy2, hits give low values 1.01 | locus YLR262C, strain YPT6 (second series), hits give low values 1.03 | locus YLR268W, strain sec22, hits give low values 1.04 | locus YLR320W, strain mms22, hits give low values 1.02 | locus YLR330W, strain CHS5, hits give low values 1.01 | locus YLR342W, strain FKS1 (second series), hits give low values 1.03 | locus YLR342W, strain FKS1, hits give low values 1.02 | locus YLR357W, strain rsc2, hits give low values 1 | locus YLR370C, strain arc18, hits give low values 1.01 | locus YLR371W, strain rom2, hits give low values 1.02 | locus YLR384C, strain iki3, hits give low values 1.04 | locus YLR418C, strain cdc73, hits give low values 1.06 | locus YML016C, strain PPZ1, hits give low values 1.01 | locus YML032C, strain rad52, hits give low values 0.992 | locus YML120C, strain ndi1, hits give low values 1.02 | locus YML124C, strain tub3, hits give low values 0.99 | locus YMR058W, strain fet3, hits give low values 1.01 | locus YMR078C, strain ctf18, hits give low values 0.998 | locus YMR125W, strain sto1, hits give low values 1.02 | locus YMR129W, hits give low values 1.01 | locus YMR205C, strain PFK2, hits give low values 1.02 | locus YMR223W, strain ubp8, hits give low values 1.01 | locus YMR231W, strain pep5, hits give low values 1 | locus YMR307W, strain GAS1, hits give low values 1.2 | locus YNL067W, strain RPL9B, hits give low values 1.03 | locus YNL071W, strain lat1, hits give low values 1.02 | locus YNL153C, strain GIM3, hits give low values 1.06 | locus YNL209W, strain ssb2, hits give low values 1.02 | locus YNL233W, strain BNI4, hits give low values 1.08 | locus YNL248C, strain rpa49, hits give low values 1.01 | locus YNL250W, strain rad50, hits give low values 1.01 | locus YNL271C, strain bni1, hits give low values 0.997 | locus YNL298W, strain CLA4, hits give low values 1.01 | locus YNL307C, strain MCK1, hits give low values 0.995 | locus YNL322C, strain KRE1 (second series), hits give low values 1.02 | locus YNR049C, strain mso1, hits give low values 1.01 | locus YNR052C, strain pop2, hits give low values 0.989 | locus YOL012C, strain htz1 1.07 | locus YOL147C, strain pex11, hits give low values 1 | locus YOR001W, strain rrp6, hits give low values 1.02 | locus YOR061W, strain CKA2, hits give low values 1.02 | locus YOR069W, strain VPS5, hits give low values 1.01 | locus YOR070C, strain gyp1, hits give low values 1 | locus YOR080W, strain dia2, hits give low values 1.01 | locus YOR083W, strain WHI5, hits give low values 1.02 | locus YOR106W, strain vam3, hits give low values 1.01 | locus YOR136W, strain idh2, hits give low values 0.993 | locus YOR144C, strain elg1, hits give low values 0.993 | locus YOR184W, strain ser1, hits give low values 1.03 | locus YOR265W, strain rbl2, hits give low values 1.01 | locus YOR270C, strain vph1, hits give low values 1.05 | locus YOR290C, strain snf2, hits give low values 1.02 | locus YOR316C, strain cot1, hits give low values 1 | locus YPL051W, strain arl3, hits give low values 0.993 | locus YPL055C, strain LGE1, hits give low values 1.11 | locus YPL078C, strain atp4, hits give low values 1.01 | locus YPL106C, strain sse1, hits give low values 1.01 | locus YPL240C, strain hsp82, hits give low values 1.01 | locus YPL241C, strain CIN2, hits give low values 1.01 | locus YPR119W, strain clb2, hits give low values 0.993 | locus YPR141C, strain kar3, hits give low values 0.994 | locus YPR163C, strain tif3, hits give low values 1.01 | locus YPR167C, strain met16, hits give low values 1.01 | strain wtn01, hits give low values 1.02
